An excerpt weighted towards active compounds, which were near 7.5% of everything screened.
SMN2 splice enh – SMN2 splice variant enhancement; HEK293 SMN2-luciferase splicing reporter, luminescence, 30-36 h; Potency, µM (doses to about 46.1 µM), inactives show top-dose activity change, positive = activation, most hits filed as activators; 210,000 compounds, 2.8% hits; AID 1458; note: % of control where 0% means no effect; nearly all actives have a fitted effect of over 55% in size
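HEK293 cells carry an SMN2 minigene-luciferase reporter in which exon 7 inclusion puts luciferase in frame. Cells were seeded at 2000 cells/well, attached for 10-12 hours, then exposed to compounds for 30-36 hours at 37C before ONE-Glo luminescence.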
KinaseGlo FLuc – Kinase-Glo luciferase inhibition (counter-screen) | Q27757 | 200,000 compounds, 0.28% hits | Potency, µM (series often up to 38.3 µM), inactives show top-dose activity change, negative = inhibition, usual class: inhibitors | Kinase-Glo luciferase, ATP luminescence, 8 min; note: % is set by controls: 0 for no effect and ±100 for the full control effect; nearly all actives have a fitted effect of over 60% in size
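Kinase-Glo luciferase light output from ATP and luciferin was measured with 10 uM ATP, within the enzyme's linear range. Buffer: 50 mM imidazole pH 7.2, 50 mM KCl, 7 mM MgCl2, 0.01% Tween 20, 0.05% BSA; luminescence read after 8 min at ambient temperature.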
ELG1 genotoxic – inducers of genotoxicity in HEK293T ELG1-luciferase cells | HEK293T ELG1-luciferase reporter, luminescence, 16 h | Potency, µM (titrated, usually from 46 µM), without a hit: at the top dose activity change, positive = activation, actives largely listed as activators | 330,000 compounds, 1.3% hits; note: % of control where 0% means no effect; nearly all actives have a fitted effect of over 60% in size
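Quantitative HTS format in 1536-well plates. HEK293T ELG1-luciferase reporter cells receive test compound and are incubated 16 hr at 37 °C, 5% CO2; ONE-Glo added, 30 min room temperature, then luminescence read.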
FLuc counter – inhibits or activates purified firefly luciferase, miR-21 counter-screen | P08659 | Potency, µM (doses to about 57.5 µM), inactives show at the highest dose activity change, negative = inhibition, usual class: inhibitors | purified FLuc, Km substrates, luminescence inhibition | AID 588342 | 360,000 compounds, 6.9% hits;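 note: plate controls were vehicle for no effect and reference inhibitor for full effect; nearly all actives have a fitted effect of over 55% in size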
Target sequence (P08659 whole entry, looked up): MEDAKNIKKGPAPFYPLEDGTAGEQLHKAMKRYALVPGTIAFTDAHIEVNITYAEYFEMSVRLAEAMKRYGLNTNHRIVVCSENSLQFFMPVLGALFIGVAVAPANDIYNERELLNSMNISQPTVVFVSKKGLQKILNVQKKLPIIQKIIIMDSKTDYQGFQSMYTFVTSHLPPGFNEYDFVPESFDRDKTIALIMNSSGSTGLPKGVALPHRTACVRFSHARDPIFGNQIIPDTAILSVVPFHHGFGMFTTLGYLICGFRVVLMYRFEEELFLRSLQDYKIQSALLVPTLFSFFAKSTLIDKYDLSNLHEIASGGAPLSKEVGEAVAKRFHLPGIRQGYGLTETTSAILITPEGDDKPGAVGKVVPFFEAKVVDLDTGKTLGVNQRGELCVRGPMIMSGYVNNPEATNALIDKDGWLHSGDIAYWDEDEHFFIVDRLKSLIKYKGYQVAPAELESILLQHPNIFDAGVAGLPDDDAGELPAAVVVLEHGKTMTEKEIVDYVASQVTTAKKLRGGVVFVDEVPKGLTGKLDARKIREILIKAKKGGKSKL
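Purified P. pyralis luciferase, 10 nM final, with Km-level 10 uM D-luciferin and 10 uM ATP in 50 mM Tris acetate pH 7.5, 10 mM Mg acetate, 0.01% Tween-20, 0.05% BSA; 6-point qHTS titration about 60 µM downward; luminescence read.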
Rab9 promoter act – Rab9 promoter activation; AID 485297; 320,000 compounds, 2.8% hits; Potency, µM (titrated, usually from 9.22 µM), without a hit: at the highest dose activation, negative = inhibition, most hits filed as activators; Huh7 Rab9 promoter-luciferase reporter, luminescence, 24 h; note: % of control where 0% means no effect; nearly all actives have a fitted effect of over 60% in size
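Using Huh7 cells stably transfected with Rab9 promoter–luciferase, compounds were incubated 24 h at 37 °C, 5% CO2; luciferase luminescence was read 10 min after reagent addition.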
NPC1 promoter act – NPC1 promoter activation; Huh7 NPC1 promoter luciferase reporter, 24 h; Potency, µM (titrated, usually from 9.22 µM), for the others: top-dose activation, usual class: activators; 320,000 compounds, 2.4% hits; note: % of control where 0% means no effect; nearly all actives have a fitted effect of over 60% in size
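Stable NPC1-promoter luciferase Huh7 line; cpd (DMSO) 24 h, 37 °C, 5% CO2; Amplite luciferase reagent 10 min RT; luminescence readout. qHTS format.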
The depositor's hits bear a star; ? = inconclusive; · = no result given; ! = a repeat was not active; [ ] = remark or other dose. Calls come from the whole dose curve; as a rule, active = well fitted curve in the direction sought with a large enough effect; inconclusive = small, poorly fitted or top-dose-only effect, or another doubt; inactive = no such curve, though single readings can be large; an effect the other way counts as inactive or inconclusive. Potency is the fitted concentration of half-maximal effect.

SMILES	SMN2 splice enh	KinaseGlo FLuc	ELG1 genotoxic	FLuc counter	Rab9 promoter act	NPC1 promoter act
Cc1cc(C)n(-c2ccc(C(=O)Nc3ccc(C)c(S(=O)(=O)N(C)C)c3)cc2)n1	-15%[1.84 µM]	0%	-10%	17µM*	-20%	-4%
CC(C)CN(CC(C)C)S(=O)(=O)N1CCC(C(=O)NCc2ccco2)CC1	-21%	-4%	-3%	-6%	-1%	-6%
NS(=O)(=O)c1ccc(Nc2nc(-c3ccc(O)cc3O)cs2)cc1	14%	-1%	?	?	-9%	-1%
CCc1ccc(-c2ccc(C(=O)Oc3ccc(Br)cc3)cc2)nc1	5%	·	·	-1%	·	·
O=C(Nc1nc2ccccc2c(=O)s1)c1ccco1	·	·	0%	15µM*	-13%	-2%
O=C(NC1CCCC1)c1cc(-c2ccc(F)cc2)on1	·	·	4.6µM*	4.8µM*	1.8µM*	1µM*
O=C(COc1ccc(Cl)cc1[N+](=O)[O-])NC1CCCCC1	11µM*	1%	?	11µM*	1.4µM*	?
O=C(NCCc1ccccc1)c1ccc(Cn2c(SCc3ccccc3F)nc3cccnc32)cc1	·	·	·	5.4µM*	·	·
Cc1ccc(NC(=O)n2ccc(-c3ccc(-n4ccnc4)cc3)n2)cc1	13µM*	-1%	19%	?	4µM*	?
Clc1cc(Br)ccc1NCc1cccnc1	·	·	4%	?	4%	-2%
O=C(CCC(=O)N1CC2CCCN2c2ccccc21)NCc1ccc(F)cc1 (stereo not given)	·	·	·	7%	·	·
Cc1ccc(NC(=S)N(CCN(C)C)Cc2cccs2)cc1	-20%	-3%	-4%	0%	-2%	-8%
Cc1nnc2ccc(-c3ccc(NC(=O)Cc4cccs4)cc3)nn12	·	·	?	-5%	-2%	-5%
COc1ccc(Oc2nccc(-c3ccccc3)c2C#N)cc1	8%	1%	10%	12µM*	?	?
Cc1cc2[nH]c(=O)c3ccccc3n2n1	13%	-2%	1%	0%	-3%	-1%
Cc1ccc2nc(-c3c[nH]c4ccccc34)c(Nc3ccccc3C)n2c1	?	·	·	-1%	·	·
O=C(CSc1nnc(NC(=O)c2ccco2)s1)Nc1ccccc1F	10%	-3%	4%	15µM*	0%	-2%
Cc1cccc(CSc2nnc(-c3ccco3)o2)c1	26%	0%	?	?	16%	18%
CCOC(=O)C1=C(C)NC(=O)CC1c1cc(OC)c(OC)cc1Br (stereo not given)	-8%	0%	0%	3%	-5%	-3%
COc1ccc(NC(=O)c2cc3ccccc3o2)c(OC)c1	·	·	·	5.4µM*	·	·
COc1cccc(-n2c(SCC(=O)c3ccc(Cl)cc3)nc3c([nH]c4ccccc43)c2=O)c1	·	·	·	-3%	·	·
CCOC(=O)c1c(C)[nH]c(C2=NNC(=NC3CC3)SC2)c1C	-79%	-17%	0.58µM*	0.6µM*	?	?
Cc1ccc(C)c(N2CCN(C(=O)CN3C(=O)COc4ccc(S(=O)(=O)N5CCOCC5)cc43)CC2)c1	-13%	·	·	1%	·	·
O=C(O)COc1ccc(/C=C/c2nc(-c3ccccc3O)n[nH]2)cc1	·	·	-6%	11µM*	-2%	-5%
C=CCn1c(SCC(=O)c2cc(C)n(Cc3cccs3)c2C)nnc1-c1ccncc1	-14%	0%	-6%	19µM*	-1%	2%
O=C(Nc1ccc(S(=O)(=O)Nc2nccs2)cc1)c1cnc(Cl)c(Cl)c1	·	·	-2%	-2%	0%	-1%
Cc1ccc(C(=O)Nc2nnc(S(=O)(=O)N3CCCCCC3)s2)cc1	·	·	15%	9.5µM*!	0%	-3%
COc1ccc(C(=O)C2CCCN(Cc3cccn3-c3ccc(Cl)cn3)C2)c(OC)c1 (stereo not given)	-94%	-6%	-15%	2%	-10%	-10%
